{"source": "the supplement of paper PMC9446081", "note": "Hit rate of the full screen: of about 39,000 compounds, about 220 (0.56%) showed activity. The sample holds actives, similar compounds and a random draw of the others, so the mix is not that of the screen. Values without a mark were called inactive.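 Note: Wild-type cells incubated without shaking, value is the mean of two biological replicates.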", "data": [{"test_system": "Escherichia coli K-12 BW25113", "assay": "relative growth (OD600 normalised to plate interquartile mean) (fraction); higher = less growth inhibition, active = 0.2 or less", "conditions": "50 µM; LB; incubation time: overnight (16-24 h)", "values": [{"smiles": "O=C(CN1CCNCC1)c1ccc(F)cc1", "relative growth": 1}, {"smiles": "C=C1c2cccc(O)c2C(=O)C2=C(O)C3(O)C(=O)C(C(N)=O)=C(O)C(N(C)C)C3C(O)C12.Cl", "note": "(stereo unspecified)", "relative growth": "0.0546 (active)"}, {"smiles": "O=C(C[C@H]1C[C@H]2c3cc(NS(=O)(=O)c4ccc(F)cc4)ccc3O[C@H]2[C@H](CO)O1)NC1CCCC1", "relative growth": 0.974}, {"smiles": "CC(C)(O/N=C(\\C(=O)N[C@@H]1C(=O)N2C(C(=O)O)=C(C[N+]3(CCNC(=O)c4ccc(O)c(O)c4Cl)CCCC3)CS[C@H]12)c1csc(N)n1)C(=O)O", "relative growth": "0.0469 (active)"}, {"smiles": "COc1ccc(-c2c(C)oc3ccc(Cl)cc23)cc1", "relative growth": 0.992}, {"smiles": "C[C@H](CO)N1C[C@H](C)[C@H](CN(C)Cc2ccc(-c3ccccc3)cc2)Oc2c(NC(=O)c3nc4ccccc4s3)cccc2C1=O", "relative growth": 1.01}, {"smiles": "COc1cc(Cc2cnc(N)nc2N)cc(OC)c1OC", "relative growth": "0.044 (active)"}, {"smiles": "COc1oc(C(=O)NC2CCCCC2)c(-c2ccc(Cl)cc2)c1S(=O)(=O)c1cccc(Cl)c1", "relative growth": 0.914}, {"smiles": "CCCNC(=O)N1CC[C@]2(CC1)CN([C@@H](CO)c1[nH]c3cc(ccc3c12)OC)C(=O)CN1CCOCC1", "relative growth": 0.998}, {"smiles": "Cc1ccc(S(=O)(=O)Nc2ccc3c(c2)C(=O)N([C@@H](C)CO)C[C@H](C)[C@@H](CN(C)S(=O)(=O)c2cn(C)cn2)O3)cc1", "relative growth": 0.932}, {"smiles": "Cc1nnsc1-c1onc(C)c1C(N)=O", "relative growth": 0.866}, {"smiles": "Cc1nc(CN)c(C)o1", "relative growth": 0.995}, {"smiles": "C[C@@H]1CN([C@H](C)CO)C(=O)Cc2cc(NC(=O)Cn3cnnn3)ccc2O[C@H]1CN(C)Cc1ccncc1", "relative growth": 0.971}, {"smiles": "CC1(C)SC2C(NC(=O)C(NC(=O)N3CCNC3=O)c3ccccc3)C(=O)N2C1C(=O)[O-].[Na+]", "note": "(stereo unspecified)", "relative growth": 0.263}, {"smiles": "C[C@@H]1CN([C@@H](C)CO)C(=O)Cc2cc(NC(=O)Cc3cn(C)c4ccccc34)ccc2O[C@H]1CN(C)Cc1ccc(C(=O)Nc2ccccc2N)cc1", "relative growth": 0.988}, {"smiles": "Cc1nnc(SCC2=C(C(=O)[O-])N3C(=O)C(NC(=O)Cn4cnnn4)C3SC2)s1.[Na+]", "note": "(stereo unspecified)", "relative growth": "0.0433 (active)"}, {"smiles": "CCCCCCCCCCCCC[N+](C)(C)Cc1ccccc1.O.[Cl-]", "relative growth": "0.0544 (active)"}, {"smiles": "C[C@H]1CN([C@@H](C)CO)C(=O)c2cc(N(C)C)ccc2O[C@H]1CN(C)S(C)(=O)=O", "relative growth": 0.993}, {"smiles": "Cc1noc(C)c1NC(=O)Nc1ccc2c(c1)CC(=O)N([C@H](C)CO)C[C@@H](C)[C@H](CN(C)CC1CC1)O2", "relative growth": 1.02}, {"smiles": "CC1=C(C(=O)O)N2C(=O)[C@@H](NC(=O)[C@H](N)c3ccc(O)cc3)[C@H]2SC1", "relative growth": 1.06}, {"smiles": "C[C@H](CO)N1C[C@H](C)[C@@H](CN(C)C(=O)NC2CCCCC2)Oc2c(NC(=O)Nc3cccc4ccccc34)cccc2C1=O", "relative growth": 0.995}, {"smiles": "CC1(C)S[C@H]2[C@@H](NC(=O)[C@@H](N)c3ccccc3)C(=O)N2[C@@H]1C(=O)O", "relative growth": 1.01}, {"smiles": "Cc1cc(C2CCCCC2)n(O)c(=O)c1.NCCO", "relative growth": "0.0534 (active)"}, {"smiles": "Cc1ccc(S[C@]2(C(=O)NCCN3CCOCC3)CC(=O)N(C(C)C)[C@@H]2c2ccc(CO)cc2)cc1", "relative growth": 1}, {"smiles": "C[C@@H]1CN([C@H](C)CO)C(=O)c2cc(NS(=O)(=O)c3cccs3)ccc2O[C@H]1CN(C)Cc1ccc(-c2ccccc2)cc1", "relative growth": 0.997}, {"smiles": "O=C(O)c1cnc(N2CCCC2)nc1", "relative growth": 1.03}, {"smiles": "Nc1ncn([C@@H]2C[C@H](O)[C@@H](CO)O2)c(=O)n1", "relative growth": 0.907}, {"smiles": "CC[C@H](C)[C@H](N)C1=N[C@H](C(=O)N[C@@H](CC(C)C)C(=O)N[C@@H]2CCC(=O)[O][Zn][O]C(=O)C[C@H]3NC(=O)[C@H](Cc4c[nH]cn4)NC(=O)[C@@H](Cc4ccccc4)NC(=O)[C@H]([C@@H](C)CC)NC(=O)[C@@H](CCCN)NC(=O)[C@H](CCCCNC(=O)[C@H](CC(N)=O)NC3=O)NC(=O)[C@H]([C@@H](C)CC)NC2=O)CS1", "relative growth": 0.696}, {"smiles": "CN1C=C(C(=O)OCCS(C)(=O)=O)C(C(=O)OCCS(C)(=O)=O)=CC(c2ccc(CO)cc2)=C[C@@H]1C1CC1", "relative growth": 1.02}, {"smiles": "Cc1noc(C)c1S(=O)(=O)Nc1ccc2c(c1)C(=O)N([C@@H](C)CO)C[C@@H](C)[C@@H](CN(C)S(=O)(=O)c1cccs1)O2", "relative growth": 1.01}, {"smiles": "COC1=C(OC)C(=O)C(CCCCCCCCCCO)=C(C)C1=O", "relative growth": 1.05}, {"smiles": "C[C@@H]1CN([C@H](C)CO)C(=O)c2cc(NC(=O)NC3CCCCC3)ccc2O[C@@H](C)CCCCO[C@@H]1CN(C)Cc1ccncc1", "relative growth": 0.996}, {"smiles": "C[C@H]1CCCCO[C@H](CN(C)S(C)(=O)=O)[C@@H](C)CN([C@@H](C)CO)C(=O)c2cc(NC(=O)c3ccncc3)ccc2O1", "relative growth": 1.01}, {"smiles": "CN(c1ccc(N)cc1[N+](=O)[O-])S(C)(=O)=O", "relative growth": 1.02}, {"smiles": "C[C@H](CO)N1C[C@H](C)[C@@H](CN(C)S(C)(=O)=O)Oc2c(NC(=O)Nc3ccc4c(c3)OCO4)cccc2C1=O", "relative growth": 0.991}, {"smiles": "C[C@@H]1CN([C@@H](C)CO)C(=O)CCCn2nncc2CO[C@@H]1CN(C)S(=O)(=O)c1ccc(Oc2ccccc2)cc1", "relative growth": 1.02}, {"smiles": "NCCn1cccn1", "relative growth": 1.01}, {"smiles": "CN(C)C1C(O)=C(C(N)=O)C(=O)C2(O)C(O)=C3C(=O)c4c(O)cccc4C(C)(O)C3CC12.Cl", "note": "(stereo unspecified)", "relative growth": "0.056 (active)"}, {"smiles": "CN(C)c1ccc(O)c2c1C[C@@H]1C[C@@H]3[C@@H](N(C)C)C(=O)C(C(N)=O)=C(O)[C@]3(O)C(=O)[C@H]1C2=O", "relative growth": "0.0589 (active)"}, {"smiles": "CCN1CCN(CC(=O)Nc2ccc(-c3cccc4c(=O)cc(N5CCOCC5)oc34)c3sc4ccccc4c23)CC1", "relative growth": 0.981}, {"smiles": "CN(C)C(=O)C[C@@H]1CC[C@@H]2[C@H](COC[C@H](O)CN2S(=O)(=O)c2ccccc2)O1", "relative growth": 1.02}, {"smiles": "CN(C)C1C(O)=C(C(N)=O)C(=O)C2(O)C(O)=C3C(=O)c4c(O)cccc4C(C)(O)C3C(O)C12.Cl", "note": "(stereo unspecified)", "relative growth": "0.0578 (active)"}, {"smiles": "CC1COc2c(N3CCN(C)CC3)c(F)cc3c(=O)c(C(=O)O)cn1c23", "note": "(stereo unspecified)", "relative growth": "0.0447 (active)"}, {"smiles": "C[C@@H]1CCCCO[C@H](CN(C)Cc2ccc(C(F)(F)F)cc2)[C@H](C)CN([C@H](C)CO)C(=O)c2cc(NS(=O)(=O)c3ccc(F)cc3)ccc2O1", "relative growth": 1.02}, {"smiles": "COC[C@H](C)N1C[C@H](C)[C@@H](CN(C)Cc2ccc(Oc3ccccc3)cc2)Oc2c(NC(=O)c3ccncc3)cccc2C1=O", "relative growth": 1}, {"smiles": "C[C@@H]1CN([C@H](C)CO)C(=O)c2cc(-c3cccc(C(=O)N(C)C)c3)cnc2O[C@@H]1CN(C)S(=O)(=O)c1ccccc1", "relative growth": 0.987}, {"smiles": "CCC(=O)Nc1ccc2ccccc2c1", "relative growth": 0.842}, {"smiles": "O=C(NO)c1ccc(C(=O)N/N=C/[C@H](O)[C@@H](O)[C@H](O[C@@H]2O[C@H](CO)[C@H](O)[C@H](O)[C@H]2O)[C@H](O)CO)cc1", "relative growth": 0.996}, {"smiles": "Cc1noc(C)c1NC(=O)Nc1ccc2c(c1)C(=O)N([C@H](C)CO)C[C@H](C)[C@@H](CN(C)C(=O)Nc1ccc(F)cc1)OCCCC[C@@H](C)O2", "relative growth": 0.985}, {"smiles": "C[C@H]1CN([C@@H](C)CO)C(=O)c2cc(NC(=O)CCCCCC(=O)Nc3ccccc3N)ccc2O[C@H]1CN(C)CC1CCCCC1", "relative growth": 0.97}, {"smiles": "CCC1OC(=O)C(C)C(=O)C(C)C(OC2OC(C)CC(N(C)C)C2O)C(C)(OC)CC(C)C(=O)C(C)C2N(CCCCn3cnc(-c4cccnc4)c3)C(=O)OC12C", "note": "(stereo unspecified)", "relative growth": "0.0499 (active)"}, {"smiles": "CC1(C)SC2C(N3C(=O)C(c4ccccc4)NC3(C)C)C(=O)N2C1C(=O)[O-].[K+]", "note": "(stereo unspecified)", "relative growth": "0.0443 (active)"}, {"smiles": "OC[C@@H]1CN(CCN2CCOCC2)C[C@H](n2cnc3c(NC4CCC4)ncnc32)O1", "relative growth": 0.936}, {"smiles": "O=C(C[C@H]1C[C@@H]2c3cc(NS(=O)(=O)c4ccc(F)cc4)ccc3O[C@@H]2[C@@H](CO)O1)NCc1ccccn1", "relative growth": 1.01}, {"smiles": "C[C@H]1CN([C@@H](C)CO)C(=O)CCCn2cc(nn2)CO[C@@H]1CN(C)S(=O)(=O)c1cccc(C#N)c1", "relative growth": 0.987}, {"smiles": "CCc1nnc(N)[nH]1", "relative growth": 0.947}, {"smiles": "COCCOC(=O)N1C(=O)[C@@]2(c3cc(C#CCCO)ccc31)[C@H](C(=O)Nc1nc3ccccc3s1)[C@H]1C(=O)O[C@H](c3ccccc3)[C@H](c3ccccc3)N1[C@@H]2c1ccc(O)cc1", "relative growth": 1.02}, {"smiles": "CNC1C(OC2OC(CO)C(N)C(O)C2O)OC2CC(N)C(OC3C(N)CC(N)C(O)C3O)OC2C1O.O=S(=O)(O)O", "note": "(stereo unspecified)", "relative growth": 1.2}, {"smiles": "CC(C)(C)OC(=O)N1CCC(N)CC1", "relative growth": 0.98}, {"smiles": "Cc1noc(C)c1S(=O)(=O)N(C)C[C@@H]1OCCCC[C@H](C)Oc2ccc(NC(=O)Nc3ccc(F)cc3)cc2C(=O)N([C@H](C)CO)C[C@@H]1C", "relative growth": 1}, {"smiles": "Cc1ccc(S(=O)(=O)N[C@H]2CC[C@H](CC(=O)N3CCC(Cc4ccccc4)CC3)O[C@H]2CO)cc1", "relative growth": 1.02}]}]}
